The values below come from PubChem BioAssay (NCATS).

The nature of experiment [1]: Quantitative High-Throughput drug screen in 47 multiple myeloma cell lines against the NCATS MIPE library collection: Delta47_JCRB cell viability assay (AID 1918925; note: nearly all actives have a fitted effect of over 45% in size). Summed up: (§1)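 Approved and investigational drugs from MIPE 4.0 were added by pin tool to 500 cells per well. After 48 hours at 37C, ATP-based CellTiter-Glo luminescence indicated remaining viability.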
The nature of experiment [2]: Quantitative High-Throughput drug screen in 47 multiple myeloma cell lines against the NCATS MIPE library collection: KMM1_JCRB cell viability assay (AID 1918960).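 For viability (% of DMSO): 100% = DMSO-treated cells and 0% = medium-only wells.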 Note: nearly all actives have a fitted effect of over 30% in size. In a few lines:
(§2)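 Here, 48 h treatment with MIPE 4.0 agents at 37 °C preceded an ATP luminescence read. Plating density was 500 cells per well.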

Experiment [3] can be described thus: Quantitative High-Throughput drug screen in 47 multiple myeloma cell lines against the NCATS MIPE library collection: JIM3_ECACC cell viability assay (AID 1918963; note: nearly all actives have a fitted effect of over 35% in size). Summed up:
(§3)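 CellTiter-Glo luminescence (ATP) after 48 h compound exposure, 37C/5% CO2; 500 cells/well; MIPE 4.0 approved/investigational drugs pinned in; DMSO = 100%, media only = 0% viability.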

A short description of experiment [4]: Quantitative High-Throughput drug screen in 47 multiple myeloma cell lines against the NCATS MIPE library collection: INA6_PLB cell viability assay (AID 1918965; note: nearly all actives have a fitted effect of over 55% in size). In a few lines: (§4)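 Myeloma cells (500 per well) were exposed to MIPE 4.0 compounds by pin transfer and incubated 48 hours at 37C, 5% CO2. Viability was read as ATP by CellTiter-Glo luminescence, normalised to DMSO (100%) and media-only (0%) wells.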

Experiment [5] is described as follows: Quantitative High-Throughput drug screen in 47 multiple myeloma cell lines against the NCATS MIPE library collection: Karpas25_ECACC cell viability assay (AID 1918968; note: nearly all actives have a fitted effect of over 35% in size). Summed up: as §1
The nature of experiment [6]: Quantitative High-Throughput drug screen in 47 multiple myeloma cell lines against the NCATS MIPE library collection: KMS12BM_JCRB cell viability assay (AID 1918971). Note: nearly all actives have a fitted effect of over 35% in size. In a few lines:
as §1

The nature of experiment [7]: Quantitative High-Throughput drug screen in 47 multiple myeloma cell lines against the NCATS MIPE library collection: ARP1_JJKsccF8 cell viability assay (AID 1918928; note: nearly all actives have a fitted effect of over 40% in size). In a few lines: as §2
The nature of experiment [8]: Quantitative High-Throughput drug screen in 47 multiple myeloma cell lines against the NCATS MIPE library collection: ARD_JJKsccE7 cell viability assay (AID 1918929). Summed up: as §1
Experiment [9] in a line: Quantitative High-Throughput drug screen in 47 multiple myeloma cell lines against the NCATS MIPE library collection: Karpas620_DSMZ cell viability assay (AID 1918959). Note: nearly all actives have a fitted effect of over 30% in size. In a few lines: as §3
A short description of experiment [10]: Quantitative High-Throughput drug screen in 47 multiple myeloma cell lines against the NCATS MIPE library collection: JIM1_ECACC cell viability assay (AID 1918964). In a few lines: as §1
Experiment [11] is described as follows: Quantitative High-Throughput drug screen in 47 multiple myeloma cell lines against the NCATS MIPE library collection: AMO1_DSMZ cell viability assay (AID 1918927; note: nearly all actives have a fitted effect of over 30% in size). Summed up: as §1
Experiment [12] in a line: Quantitative High-Throughput drug screen in 47 multiple myeloma cell lines against the NCATS MIPE library collection: KHM11_PLB cell viability assay (AID 1918962). Note: nearly all actives have a fitted effect of over 35% in size. In a few lines: as §3
A short description of experiment [13]: Quantitative High-Throughput drug screen in 47 multiple myeloma cell lines against the NCATS MIPE library collection: H1112_PLB cell viability assay (AID 1918967; note: nearly all actives have a fitted effect of over 30% in size). Summed up: as §1
A short description of experiment [14]: Quantitative High-Throughput drug screen in 47 multiple myeloma cell lines against the NCATS MIPE library collection: KMS27_JCRB cell viability assay (AID 1918970). Note: nearly all actives have a fitted effect of over 30% in size. The note with it: KMS27 myeloma cells, CellTiter-Glo ATP viability, 48 h; viability (% of DMSO): at 45.8 µM (top of the series). In a few lines:
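Myeloma cells (500 per well) were exposed to MIPE 4.0 compounds for 48 h at 37 °C, 5% CO2; viability was read as ATP luminescence with CellTiter-Glo, normalized to DMSO-only (100%) and media-only (0%) wells.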
For orientation: Cellular ATP, detected with luciferase, serves as a proxy for viable cell number.

Experiment [15] can be described thus: Quantitative High-Throughput drug screen in 47 multiple myeloma cell lines against the NCATS MIPE library collection: EJM_DSMZ cell viability assay (AID 1918926; note: nearly all actives have a fitted effect of over 30% in size). In a few lines: as §1
Experiment [16] in a line: Quantitative High-Throughput drug screen in 47 multiple myeloma cell lines against the NCATS MIPE library collection: Karpas417_ECACC cell viability assay (AID 1918961). The note with it: Karpas417 myeloma viability, CellTiter-Glo ATP luminescence, 48 h; viability (% of DMSO): at 45.8 µM (top of the series). In a few lines: as §4
Experiment [17] can be described thus: Quantitative High-Throughput drug screen in 47 multiple myeloma cell lines against the NCATS MIPE library collection: JJN3_DSMZ cell viability assay (AID 1918966; note: nearly all actives have a fitted effect of over 50% in size). Summed up: as §1

Each structure is given as a SMILES string. Inconclusive results are not listed. Active and inactive are the calls of the source. Calls come from the whole dose curve; as a rule, active = well fitted curve in the direction sought with a large enough effect; inconclusive = small, poorly fitted or top-dose-only effect, or another doubt; inactive = no such curve, though single readings can be large; an effect the other way counts as inactive or inconclusive.
Potency is the fitted concentration of half-maximal effect.

In the case of `Cc1nn(Cc2ccccc2Cl)c(C)c1CN(C)CC(O)COc1ccc(Cl)cc1` (stereo unspecified), the Potency in experiment [1] was 18.7 µM (active); in experiment [2] it was 5.9 µM (active); in experiment [3], 18.7 µM (active); in [4], 20.9 µM (active); in experiment [5] it was 20.9 µM (active); in [6], 23.5 µM (active).
Regarding `CN1CCN(c2ncc(-c3cc(Cl)cc(Cl)c3Cl)c(N)n2)CC1`, the Potency in experiment [1] was 23.5 µM (active); in experiment [9], 20.9 µM (active); in experiment [10], 23.5 µM (active); in experiment [4] it was 13.2 µM (active). Moreover, the Potency entry in experiment [7], in experiment [8], in [3] and in experiment [6] was “inactive” each time.
As to `CN(C)c1ccccc1CN1CCCN(Cc2ccccc2N(C)C)C1c1ccncc1`, the Potency in experiment [1] was 20.9 µM (active); in [11], 16.6 µM (active); in experiment [8] it was 18.7 µM (active); in experiment [12], 3.32 µM (active); in [4], 23.5 µM (active); in experiment [6], 16.6 µM (active).
Regarding `CN1CCC[C@H]1CCO[C@](C)(c1ccccc1)c1ccc(Cl)cc1`, the results for the Potency in experiment [1], in experiment [4] and in experiment [5] were 13.2 µM (active), 18.7 µM (active) and 13.2 µM (active), respectively. The Potency entry in [7], in experiment [8] and in [2] was “inactive” throughout.
As to `CCC(=O)OCC(=O)[C@@]1(OC(=O)CC)[C@@H](C)C[C@@H]2[C@H]3CCC4=CC(=O)C=C[C@]4(C)[C@@]3(F)[C@@H](O)C[C@@]21C`, the Potency result in [1], in experiment [12] and in [13] was “inactive” each time. The Potency in experiment [9] is 2.35 µM (active); in experiment [10] it was 6.62 µM (active); in experiment [5] it was 0.118 µM (active); in [14], 4.18 µM (active).
Consider `CCNC(=O)[C@H]1O[C@@H](n2cnc3c(N)nc(NCCc4ccc(CCC(=O)O)cc4)nc32)[C@H](O)[C@H]1O`, for which the Potency was 33.2 nM (active) in experiment [15]; 0.105 µM (active) in experiment [11]; 29.6 nM (active) in experiment [16]; 0.0469 µM (active) in [12]; 0.209 µM (active) in [4]; 0.059 µM (active) in experiment [17]. Besides, the results for the Potency in experiment [5] and in experiment [6] were 0.105 µM (active) and 3.32 µM (active), respectively. Also, the Potency entry in experiment [8], in experiment [9], in experiment [2], in experiment [3], in experiment [10] and in experiment [13] was “inactive” throughout.
In the case of `COc1ccc2c(c1)c(C1=C(c3c[nH]c4ccccc34)C(=O)NC1=O)cn2CCCN(C)C`, the Potency was 7.43 µM (active) in experiment [1]; 14.8 µM (active) in [11]; 23.5 µM (active) in experiment [8]; 23.5 µM (active) in [2]; 13.2 µM (active) in experiment [3]; 0.526 µM (active) in experiment [4]. Further, the Potency is 20.9 µM (active) in experiment [17], 20.9 µM (active) in experiment [5] and 18.7 µM (active) in [14].
As for `COc1cc([C@@H]2c3cc4c(cc3[C@@H](O[C@@H]3O[C@@H]5CO[C@@H](C)O[C@@H]5[C@H](O)[C@@H]3O)[C@H]3COC(=O)[C@H]23)OCO4)cc(OC)c1O`, the Potency entry in experiment [8], in [12] and in experiment [17] was “inactive” throughout. Further, the Potency is 0.332 µM (active) in [4], 0.418 µM (active) in experiment [14] and 1.48 µM (active) in experiment [6].
As for `Cc1ccc(NC(=O)c2cccc(N(C)C)c2)cc1NC(=O)c1ccc(O)cc1`, the Potency in [11] was 0.235 µM (active); in [9], 5.9 µM (active); in experiment [12], 13.2 µM (active); in experiment [4], 16.6 µM (active); in [17], 23.5 µM (active); in experiment [13] it was 0.166 µM (active). In addition, the results for the Potency in experiment [5], in experiment [14] and in [6] were 0.118 µM (active), 1.05 µM (active) and 7.43 µM (active), respectively.
Take `Oc1ccc(C=Cc2cc(O)cc(O)c2)cc1`: the Potency in experiment [7] was 13.2 µM (active); in [4], 16.6 µM (active); in experiment [5], 18.7 µM (active); in experiment [6], 33.2 µM (active). Also, the Potency entry in [9], in [2], in [10] and in [14] was “inactive” each time.
As to `Cc1cc2nc3c(=O)[nH]c(=O)nc-3n(CC(O)C(O)C(O)CO)c2cc1C` (stereo unspecified), the Potency is 4.69 µM (active) in [7] and 2.64 µM (active) in [17]. Besides, the Potency result in experiment [3], in experiment [4], in [13] and in [5] was “inactive” throughout.
Take `CN(C)CCOc1ccc(C(=C(CCCl)c2ccccc2)c2ccccc2)cc1`: the Potency result in experiment [11], in experiment [7], in experiment [8], in experiment [16], in experiment [12] and in [10] was “inactive” in each case. The Potency result in experiment [14] is “inactive”. For the same compound, the Potency in [4] is 4.18 µM (active); in experiment [17], 23.5 µM (active).
Consider `CC1C(=O)OC2C(O)C34C5CC(C(C)(C)C)C36C(OC(=O)C6O)OC4(C(=O)O5)C12O` (stereo unspecified), for which the Potency entry in experiment [8], in experiment [9], in [2], in experiment [3], in [10] and in experiment [4] was “inactive” throughout. The Potency result in experiment [17], in experiment [13], in [14] and in experiment [6] was “inactive” each time.
Take `Cc1ccc(C(=O)N(CCCN)[C@@H](c2nc3cc(Cl)ccc3c(=O)n2Cc2ccccc2)C(C)C)cc1`: the Potency entry in [7], in experiment [3] and in experiment [10] was “inactive” in each case. In addition, the Potency in experiment [2] was 0.001 µM (active); in experiment [12], 10.5 µM (active); in [17], 18.7 µM (active). In experiment [14], the viability (% of DMSO) is 70.3% (active).
`CC[C@@H]([C@H](C)O)n1ncn(-c2ccc(N3CCN(c4ccc(OCC5CO[C@@](Cn6cncn6)(c6ccc(F)cc6F)C5)cc4)CC3)cc2)c1=O` (stereo partly specified): the Potency was 7.43 µM (active) in experiment [11]; 5.9 µM (active) in experiment [9]; 5.9 µM (active) in [2]; 5.26 µM (active) in [3]; 10.5 µM (active) in experiment [4]; 4.18 µM (active) in [17]. Also, the Potency in experiment [5] was 6.62 µM (active); in experiment [6] it was 16.6 µM (active). For the same compound, in experiment [12], the Potency result was “inactive”.
For `Cc1cc(OCCCS(C)(=O)=O)cc(C)c1-c1cccc(COc2ccc3c(c2)OC[C@H]3CC(=O)O)c1`, the Potency entry in [15], in experiment [8] and in [10] was “inactive” in each case. Moreover, the Potency in experiment [9] is 5.9 µM (active); in experiment [3] it was 14.8 µM (active); in experiment [17], 11.8 µM (active); in experiment [13], 20.9 µM (active); in [6], 13.2 µM (active).
Regarding `COc1cc2c(cc1OC)[C@@H]1Cc3ccc(OC)c(OC)c3CN1CC2`, the Potency entry in experiment [11], in experiment [8], in [9] and in experiment [14] was “inactive” throughout. For the same compound, the Potency in [7] is 13.2 µM (active); in experiment [17] it was 20.9 µM (active); in [5], 16.6 µM (active); in [6], 18.7 µM (active).
